Measurements taken from PubChem BioAssay (NCATS).
Records with an inconclusive call do not appear. Calls of active or inactive are those of the source. The call rests on the fitted dose curve; in most records, active means well fitted curve in the direction sought with a large enough effect; inconclusive means small, poorly fitted or top-dose-only effect, or another doubt; inactive means no such curve, though single readings can be large; an effect the other way counts as inactive or inconclusive.

Legend:
[1] = system: MCC-13; test: qHTS assay to identify novel small-molecules to repurpose for Merkel cell carcinoma treatment (AID 1296009); details: MCC and control cell lines, CellTiter-Glo viability, 72 h; series mostly up to 46 µM; further: nearly all actives have a fitted effect of over 60% in size
Procedure, shortened: (§1)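 Cell viability measured by CellTiter-Glo following 72 hr compound treatment at 37 degree celsius, with NPC and MIPE libraries tested in 8- and 11-point concentration series.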

[2] = system: MCC-26; test: as above; details: MCC and control cell lines, CellTiter-Glo viability, 72 h; series mostly up to 46 µM
Procedure, shortened: as §1

[3] = system: MKL-1; test: as above; details: MCC and control cell lines, CellTiter-Glo viability, 72 h; series mostly up to 46 µM
Procedure, shortened: as §1

[4] = system: MKL-2; test: as above; details: MCC and control cell lines, CellTiter-Glo viability, 72 h; series mostly up to 46 µM
Procedure, shortened: as §1

[5] = system: UISO; test: as above; details: MCC and control cell lines, CellTiter-Glo viability, 72 h; series mostly up to 46 µM
Procedure, shortened: as §1

[6] = system: WaGa; test: as above; details: MCC and control cell lines, CellTiter-Glo viability, 72 h; series mostly up to 46 µM
Procedure, shortened: as §1

[7] = system: C33A; test: Primary qHTS to identify gynecologic anti-cancer compounds using libraries of approved drugs and bioactive compounds (AID 1345084); details: Gynecologic cancer cell panel viability, ATPlite luminescence, 48 h; series mostly up to 57.5 µM; further: nearly all actives have a fitted effect of over 55% in size
Procedure, shortened: (§2)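 Luminescence from the ATPlite ATP-monitoring reagent indicates viable cell number; lower signal means cytotoxicity. Cells received compound 16 h after seeding and were exposed for 48 h across five concentrations.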

[8] = system: CAOV3; test: as above; details: Gynecologic cancer cell panel viability, ATPlite luminescence, 48 h; series mostly up to 57.5 µM
Procedure, shortened: as §2

[9] = system: CASKI; test: as above; details: Gynecologic cancer cell panel viability, ATPlite luminescence, 48 h; series mostly up to 57.5 µM
Procedure, shortened: as §2

[10] = system: Es-2; test: as above; details: Gynecologic cancer cell panel viability, ATPlite luminescence, 48 h; series mostly up to 57.5 µM
Procedure, shortened: as §2

[11] = system: HeLa; test: as above; details: Gynecologic cancer cell panel viability, ATPlite luminescence, 48 h; series mostly up to 57.5 µM
Procedure, shortened: as §2

[12] = system: Hek293T; test: as above; details: Gynecologic cancer cell panel viability, ATPlite luminescence, 48 h, control line for the selectivity index; series mostly up to 57.5 µM
Procedure, shortened: as §2

[13] = system: JEG-3; test: as above; details: Gynecologic cancer cell panel viability, ATPlite luminescence, 48 h; series mostly up to 57.5 µM
Procedure, shortened: as §2

[14] = system: OV90; test: as above; details: Gynecologic cancer cell panel viability, ATPlite luminescence, 48 h; series mostly up to 57.5 µM
Procedure, shortened: as §2

[15] = system: PA-1; test: as above; details: Gynecologic cancer cell panel viability, ATPlite luminescence, 48 h; series mostly up to 57.5 µM
Procedure, shortened: as §2

[16] = system: SKOV3; test: as above; details: Gynecologic cancer cell panel viability, ATPlite luminescence, 48 h; series mostly up to 57.5 µM
Procedure, shortened: as §2

[17] = system: Tov-21-G; test: as above; details: Gynecologic cancer cell panel viability, ATPlite luminescence, 48 h; series mostly up to 57.5 µM
Procedure, shortened: as §2

[18] = system: Tov112D; test: as above; details: Gynecologic cancer cell panel viability, ATPlite luminescence, 48 h; series mostly up to 57.5 µM
Procedure, shortened: as §2

[19] = Drug repurposing screens with cells derived from glioblastoma tumor samples (AID 1345199); details: GBM patient neurospheres viability, ATP luminescence, 48 h; further: nearly all actives have a fitted effect of over 40% in size
Procedure, shortened: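 Primary testing used CD133+ neurospheres from four GBM patients, seven concentrations, 48 h exposure and ATP-based viability; confirmation added three slower-growing patient lines.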

[20] = system: NIH3T3; test: qHTS assay to identify novel small-molecules to repurpose for Merkel cell carcinoma treatment (AID 1296009); details: MCC and control cell lines, CellTiter-Glo viability, 72 h; at 44.8 µM (top of the series) unless noted; further: nearly all actives have a fitted effect of over 60% in size
Procedure, shortened: as §1

[21] = at 45.9 µM (top of the series), tumour line B
[22] = at 45.9 µM (top of the series), tumour line D
[23] = at 46.1 µM (top of the series), tumour line C
[24] = at 46 µM (top of the series), tumour line A
On the % scale 0 is the no-effect control and ±100 the full control effect.

CCCc1c(OCCCCc2nn[nH]n2)ccc(C(C)=O)c1O
inactive: Potency [1] | Potency [2] | Potency [3] | Potency [4] | Potency [5] | Potency [6] | Potency [7] | Potency [8] | Potency [9] | Potency [10] | Potency [11] | Potency [12] | Potency [13] | Potency [14] | Potency [15] | Potency [16] | Potency [17] | Potency [18]

CCN(CC)C(=O)Nc1ccc(OCC(O)CNC(C)(C)C)c(C(C)=O)c1 (stereo not given)
inactive: Potency [1] | Potency [2] | Potency [3] | Potency [4] | Potency [5] | Potency [6] | Potency [7] | Potency [8] | Potency [9] | Potency [10] | Potency [11] | Potency [12] | Potency [13] | Potency [14] | Potency [15] | Potency [16] | Potency [17] | Potency [18] | activity, negative = cell killing [19, 21] -20.9% | activity, negative = cell killing [19, 22] 0.286% | activity, negative = cell killing [19, 23] -24.6%

CCCCCCCCCCCCCCCCCCOCC(O)CO (stereo not given)
inactive: Potency [1] | Potency [2] | Potency [3] | Potency [4] | Potency [5] | Potency [6] | Potency [7] | Potency [8] | Potency [9] | Potency [10] | Potency [11] | Potency [12] | Potency [13] | Potency [14] | Potency [15] | Potency [16] | Potency [17] | Potency [18] | activity, negative = cell killing [19, 21] 0.27% | activity, negative = cell killing [19, 22] 9.38% | activity, negative = cell killing [19, 24] -23.8% | activity, negative = cell killing [19, 23] 24.6%

CO/N=C(\C(=O)N[C@@H]1C(=O)N2C(C(=O)O)=C(CSc3nc(=O)c(O)nn3C)CS[C@H]12)c1csc(N)n1
inactive: Potency [1] | Potency [2] | Potency [3] | Potency [4] | outcome [20] | Potency [5] | Potency [6] | Potency [7] | Potency [9] | Potency [10] | Potency [11] | Potency [12] | Potency [13] | Potency [14] | Potency [15] | Potency [16] | Potency [17] | Potency [18] | activity, negative = cell killing [19, 21] -2.24% | activity, negative = cell killing [19, 22] -10.7% | activity, negative = cell killing [19, 24] -24.8% | activity, negative = cell killing [19, 23] -11.4%

NC(CSCC(=O)O)C(=O)O (stereo not given)
inactive: Potency [1] | Potency [2] | Potency [3] | Potency [4] | outcome [20] | Potency [5] | Potency [6] | Potency [7] | Potency [9] | Potency [10] | Potency [11] | Potency [12] | Potency [13] | Potency [14] | Potency [15] | Potency [16] | Potency [17] | Potency [18] | activity, negative = cell killing [19, 21] -1.36% | activity, negative = cell killing [19, 22] -6.13% | activity, negative = cell killing [19, 24] -25.4% | activity, negative = cell killing [19, 23] -7.6%
